A number with no mark means an inactive call. Records with an inconclusive call do not appear. Activity calls are given as the source filed them. Unless noted, calls come from the whole dose curve; as a rule, active = well fitted curve in either direction with a large enough effect (not every such curve was filed as active); inconclusive = small, poorly fitted or top-dose-only effect, or another doubt; inactive = flat fitted curve, though single readings scatter.
Experiments:
[1] = target: Lysosomal acid glucosylceramidase (Homo sapiens) (UniProt P04062); assay: Glucocerebrosidase-p2 (AID 348; in the data active = potency below about 10 µM; note: potency is the fitted concentration of half-maximal effect); conditions: purified GBA, blue fluorogenic substrate, 40 min
Method in brief: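 Compounds titrated from 0.6 nM upwards against 0.2 nM enzyme in pH 5.9 citric acid/KH2PO4, taurocholate, tween-20; blue fluorogenic substrate 80 uM, 40 min room temperature, stopped and read Ex 365/Em 440 for AC50.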

[2] = AP1 Signaling Pathway (AID 357); conditions: ME-180 AP-1-bla reporter, EGF-induced, beta-lactamase ratio, 5 h; at 7.69 µM (top of the series) unless noted;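 note: ME-180 reporter cells stimulated with EGF at its EC50 level; % is set by controls: 0 for no effect and ±100 for the full control effect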
Method in brief: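 AP-1-bla ME-180 cells, Opti-MEM + 0.5% dialyzed FBS, plated overnight 37 °C. Cpd titration + EC50 EGF, 5 h 37 °C. CCF4 2.5 h RT; ex 405, em 460/530 ratio → %activity, AC50.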

[3] = target: Cytochrome P450 1A2 (Homo sapiens) (UniProt P05177); assay: p450-cyp1a2 (AID 410; calls by dose curve; note: potency is the fitted concentration of half-maximal effect;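 for activity change, negative = inhibition: -100% = full effect of reference inhibitor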); conditions: recombinant CYP1A2, luciferin-ME demethylation, luminescence; series mostly up to 11.4 µM
Method in brief: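 20nM CYP1A2 with 100uM Luciferin-ME (at Km) in 100mM KPO4; compound preincubated 10 min, NADPH regeneration added, 60 min at room temperature. Luciferin quantified by luminescence after detection reagent; normalized to 57 uM furafylline.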

[4] = Stat Signaling Pathway (AID 446); conditions: ME-180 SIE beta-lactamase reporter, IL-6 stimulated, 5 h; at 7.69 µM (top of the series) unless noted;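 note: ME-180 cervical cancer cells given 40 pM IL-6 alongside compound; SIE-controlled beta-lactamase reporter measured as 460/530 nm FRET emission ratio; % is set by controls: 0 for no effect and ±100 for the full control effect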
Method in brief: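 Screening format detects activators and inhibitors alike: ME-180 SIE-bla cells stimulated at 40 pM IL-6 for 5 hrs with compound, then dual-emission beta-lactamase read at 405 nm excitation.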

[5] = target: Glucocorticoid receptor (Homo sapiens) (UniProt P04150); assay: GR-GFP Redistribution (AID 450;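 active = compounds whose dose series gives a full or clear partial fitted curve of increased nuclear translocation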; note: potency is the fitted concentration of half-maximal effect); conditions: U2OS GR-GFP nuclear translocation, laser cytometry, 2 h
[6] = target: Glucocorticoid receptor (Homo sapiens) (UniProt P04150); assay: GR-EFC Redistribution (AID 451; calls by dose curve; note: potency is the fitted concentration of half-maximal effect); conditions: CHO-K1 GR-EFC translocation, beta-gal luminescence, 2 h
Method in brief: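 CHO-K1 cells expressing nuclear EA and GR-ED fragments of b-gal; compounds titrated up to 46 uM final, 2 h at 37 C. GR nuclear translocation read as complemented b-gal luminescence after 1 h RT detection.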

[7] = target: Mitogen-activated protein kinase 10 (Mus musculus) (UniProt Q61831); assay: JNK3 AlphaScreen Assay (AID 530); conditions: JNK3 lysate, c-Jun phosphorylation; series mostly up to 11.4 µM;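 note: kinase came from lysate of stimulated human HepG2 cells; signal reports phosphorylation of biotinylated GST-cJun 1-79 at Ser73 with 10 µM ATP; % is set by controls: 0 for no effect and ±100 for the full control effect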
Method in brief: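 Pre-activated (IL-1β/TNFα) JNK3 in HepG2 lysates phosphorylates biotin-GST-cJun(1-79), 10 uM ATP; anti-phospho-cJun(Ser73) AlphaScreen read at room temperature, pH 7.6 Tris buffer. Compounds pre-incubated 15 min as titrations.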

[8] = target: 3',5'-cyclic-AMP phosphodiesterase 4B (Homo sapiens) (UniProt Q07343); assay: qHTS Assay for Inhibitors of PDE-IV (AID 607; active = well fitted activation curve with a large enough effect in the main read-out, with a control signal flat, not every such curve was filed as active; note: % of control where 0% means no effect); conditions: HEK293 ACTOne CNG channel cells, membrane potential fluorescence; series mostly up to 22.9 µM
Method in brief: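 The readout is membrane depolarisation from a cAMP-sensing CNG channel, detected with a potential dye at ex 535/em 590. Cells were HEK293-derived (endogenous PDE-IV) at 1000 cells/well, titrated up to 22.9 uM final.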

[9] = target: Cytochrome P450 2D6 (Homo sapiens) (UniProt P10635); assay: qHTS Assay for Inhibitors and Substrates of Cytochrome P450 2D6 (AID 891; active = well fitted curve in the direction sought with a large enough effect; an effect the other way counts as inactive or inconclusive; note: nearly all actives have a fitted effect of over 60% in size; note: potency is the fitted concentration of half-maximal effect;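 for activity change, negative = inhibition: luciferin methyl ether substrate demethylated by CYP2D6 with NADPH regeneration; % is set by controls: 0 for no effect and ±100 for the full control effect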); conditions: recombinant CYP2D6, luciferin-ME EGE luminescence; series mostly up to 11.4 µM
Method in brief: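 Human CYP2D6 (5 nM) with 30 uM Luciferin-ME EGE (at Km) in 100 mM KPO4, compound preincubated 10 min, then NADPH regeneration system for 60 min at room temperature. Luciferin read by luminescence; normalized to 1.43 uM quinidine.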

[10] = target: Cytochrome P450 2C9 (Homo sapiens) (UniProt P11712); assay: qHTS Assay for Inhibitors and Substrates of Cytochrome P450 2C9 (AID 883; active = well fitted curve in the direction sought with a large enough effect; an effect the other way counts as inactive or inconclusive; note: potency is the fitted concentration of half-maximal effect; nearly all actives have a fitted effect of over 60% in size); conditions: recombinant CYP2C9, luciferin-H luminescence, 60 min; series mostly up to 11.4 µM
Method in brief: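 Human CYP2C9 (10nM) with Luciferin-H at 100uM (its KM) in 25mM KPO4; compound preincubated 10 min at 37C, then NADPH regeneration for 60 min at 37C. Luciferin read by luminescence after detection reagent; normalized to 57uM sulphaphenazole as full inhibition.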

[11] = target: Cytochrome P450 2C19 (Homo sapiens) (UniProt P33261); assay: qHTS Assay for Inhibitors and Substrates of Cytochrome P450 2C19 (AID 899; active = well fitted curve in the direction sought with a large enough effect; an effect the other way counts as inactive or inconclusive; note: nearly all actives have a fitted effect of over 60% in size; note: potency is the fitted concentration of half-maximal effect); conditions: recombinant CYP2C19, luciferin-H EGE luminescence; series mostly up to 11.4 µM
Method in brief: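 5 nM human CYP2C19 with 10uM Luciferin-H EGE (at KM) in 50mM KPO4, compound preincubated 10 min at 37C, then NADPH regeneration for 60 min at 37C. Luciferin read by luminescence after detection reagent; normalized to 57uM ketoconazole as full inhibition.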

[12] = target: Cytochrome P450 3A4 (Homo sapiens) (UniProt P08684); assay: qHTS Assay for Inhibitors and Substrates of Cytochrome P450 3A4 (AID 884; active = well fitted curve in the direction sought with a large enough effect; an effect the other way counts as inactive or inconclusive; note: potency is the fitted concentration of half-maximal effect; nearly all actives have a fitted effect of over 50% in size); conditions: recombinant CYP3A4, Luciferin-PPXE luminescence; series mostly up to 57.1 µM
Method in brief: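 20 nM human CYP3A4 with 25 uM Luciferin-PPXE (at KM) in 200 mM KPO4, preincubated 10 min with compound; NADPH regeneration started a 60 min RT reaction. Luciferin detected by luminescence, normalized to 57 uM ketoconazole as full inhibition.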

[13] = target: Cytochrome P450 3A4 (Homo sapiens) (UniProt P08684); assay: qHTS Assay for Activators of Cytochrome P450 3A4 (AID 885; active = well fitted curve in the direction sought with a large enough effect; an effect the other way counts as inactive or inconclusive; note: nearly all actives have a fitted effect of over 65% in size); conditions: recombinant CYP3A4, Luciferin-PPXE luminescence, 60 min; series mostly up to 11.4 µM
Method in brief: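 Steps: enzyme/substrate mix dispensed; compound added, 10 min RT; NADPH regeneration solution added, 60 min RT; luciferin detection buffer stops reaction; 20 min later luminescence measured.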

[14] = qHTS Assay for Identification of Small Molecule Agonists for Hypoxia Response Element Signaling Pathway (AID 914; active = well fitted activation curve with a large enough effect in the signal ratio, with a control signal flat, not every such curve was filed as active; the % refers to the signal ratio; note: % of control where 0% means no effect); conditions: ME-180 (cervical carcinoma) HRE-bla reporter, beta-lactamase ratio, CoCl2, 17 h; activation: active compounds read high
Method in brief: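 A beta-lactamase reporter under hypoxia response element control in ME-180 cells served as the system. Compound titrations plus EC50 CoCl2 ran 17 h at 37 degrees Celsius; AC50 values were fitted from %Activity.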

Chain of Glucocorticoid receptor (Homo sapiens) (P04150 whole entry, looked up, the tested form may be a part): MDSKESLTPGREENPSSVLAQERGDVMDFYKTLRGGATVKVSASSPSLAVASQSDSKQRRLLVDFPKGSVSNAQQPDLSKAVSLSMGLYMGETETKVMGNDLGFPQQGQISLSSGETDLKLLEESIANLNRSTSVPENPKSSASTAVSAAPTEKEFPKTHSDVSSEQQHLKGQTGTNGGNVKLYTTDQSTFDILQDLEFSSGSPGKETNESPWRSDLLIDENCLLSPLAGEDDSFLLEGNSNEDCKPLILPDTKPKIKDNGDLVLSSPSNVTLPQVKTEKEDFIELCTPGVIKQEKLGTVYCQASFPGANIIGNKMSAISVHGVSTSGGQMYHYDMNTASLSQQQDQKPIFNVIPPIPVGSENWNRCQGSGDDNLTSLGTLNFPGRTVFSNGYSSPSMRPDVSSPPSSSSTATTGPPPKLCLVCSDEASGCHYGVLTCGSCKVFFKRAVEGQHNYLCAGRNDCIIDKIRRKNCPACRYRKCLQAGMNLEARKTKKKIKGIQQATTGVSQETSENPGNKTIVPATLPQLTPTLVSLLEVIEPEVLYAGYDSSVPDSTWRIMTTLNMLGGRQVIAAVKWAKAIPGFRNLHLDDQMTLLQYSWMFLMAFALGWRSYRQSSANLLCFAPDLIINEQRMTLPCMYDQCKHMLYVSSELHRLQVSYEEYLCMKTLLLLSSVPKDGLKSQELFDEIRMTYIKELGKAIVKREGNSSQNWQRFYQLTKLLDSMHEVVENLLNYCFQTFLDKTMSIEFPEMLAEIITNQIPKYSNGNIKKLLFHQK
Chain of Cytochrome P450 1A2 (Homo sapiens) (P05177 whole entry, looked up): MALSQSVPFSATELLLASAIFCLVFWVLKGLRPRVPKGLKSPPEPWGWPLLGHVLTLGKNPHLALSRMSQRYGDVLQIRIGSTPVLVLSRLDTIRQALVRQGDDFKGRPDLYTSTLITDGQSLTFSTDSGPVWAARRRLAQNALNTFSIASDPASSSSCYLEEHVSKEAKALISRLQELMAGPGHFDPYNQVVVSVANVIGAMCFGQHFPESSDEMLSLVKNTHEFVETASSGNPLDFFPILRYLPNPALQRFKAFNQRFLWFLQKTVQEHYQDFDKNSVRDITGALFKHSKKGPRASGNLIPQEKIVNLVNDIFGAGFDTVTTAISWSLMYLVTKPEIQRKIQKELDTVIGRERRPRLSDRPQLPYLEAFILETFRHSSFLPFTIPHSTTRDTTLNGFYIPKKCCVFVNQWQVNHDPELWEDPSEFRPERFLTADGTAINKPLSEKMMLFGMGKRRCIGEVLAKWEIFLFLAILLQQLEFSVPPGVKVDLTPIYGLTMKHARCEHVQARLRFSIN
Chain of Cytochrome P450 2D6 (Homo sapiens) (P10635 whole entry, looked up): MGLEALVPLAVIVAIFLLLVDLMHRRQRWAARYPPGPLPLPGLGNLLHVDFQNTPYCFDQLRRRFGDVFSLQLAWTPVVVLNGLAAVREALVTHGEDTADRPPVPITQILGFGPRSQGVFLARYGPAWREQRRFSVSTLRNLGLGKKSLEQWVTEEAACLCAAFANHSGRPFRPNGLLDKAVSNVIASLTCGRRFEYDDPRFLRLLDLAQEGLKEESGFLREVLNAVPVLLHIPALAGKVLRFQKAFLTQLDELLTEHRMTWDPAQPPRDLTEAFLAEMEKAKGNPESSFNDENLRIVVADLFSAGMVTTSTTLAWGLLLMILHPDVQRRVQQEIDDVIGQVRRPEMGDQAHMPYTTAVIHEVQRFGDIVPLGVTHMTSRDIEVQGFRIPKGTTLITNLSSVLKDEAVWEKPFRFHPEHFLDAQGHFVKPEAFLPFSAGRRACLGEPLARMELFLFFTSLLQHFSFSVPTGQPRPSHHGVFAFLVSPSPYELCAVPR
Chain of Cytochrome P450 2C19 (Homo sapiens) (P33261 whole entry, looked up): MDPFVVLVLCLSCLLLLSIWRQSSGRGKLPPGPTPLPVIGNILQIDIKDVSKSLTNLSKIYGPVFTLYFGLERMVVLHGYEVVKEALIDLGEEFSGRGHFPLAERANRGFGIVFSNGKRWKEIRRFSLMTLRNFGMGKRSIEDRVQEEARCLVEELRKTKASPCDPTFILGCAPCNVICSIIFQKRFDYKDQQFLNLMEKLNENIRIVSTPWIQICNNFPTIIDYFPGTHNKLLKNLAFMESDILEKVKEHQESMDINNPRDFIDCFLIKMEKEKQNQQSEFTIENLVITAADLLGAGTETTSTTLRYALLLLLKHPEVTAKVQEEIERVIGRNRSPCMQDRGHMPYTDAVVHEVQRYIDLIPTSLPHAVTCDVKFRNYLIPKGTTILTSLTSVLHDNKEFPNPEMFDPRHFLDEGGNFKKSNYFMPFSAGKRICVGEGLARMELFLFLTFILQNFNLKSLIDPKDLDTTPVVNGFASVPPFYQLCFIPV
Chain of Lysosomal acid glucosylceramidase (Homo sapiens) (P04062 whole entry, looked up): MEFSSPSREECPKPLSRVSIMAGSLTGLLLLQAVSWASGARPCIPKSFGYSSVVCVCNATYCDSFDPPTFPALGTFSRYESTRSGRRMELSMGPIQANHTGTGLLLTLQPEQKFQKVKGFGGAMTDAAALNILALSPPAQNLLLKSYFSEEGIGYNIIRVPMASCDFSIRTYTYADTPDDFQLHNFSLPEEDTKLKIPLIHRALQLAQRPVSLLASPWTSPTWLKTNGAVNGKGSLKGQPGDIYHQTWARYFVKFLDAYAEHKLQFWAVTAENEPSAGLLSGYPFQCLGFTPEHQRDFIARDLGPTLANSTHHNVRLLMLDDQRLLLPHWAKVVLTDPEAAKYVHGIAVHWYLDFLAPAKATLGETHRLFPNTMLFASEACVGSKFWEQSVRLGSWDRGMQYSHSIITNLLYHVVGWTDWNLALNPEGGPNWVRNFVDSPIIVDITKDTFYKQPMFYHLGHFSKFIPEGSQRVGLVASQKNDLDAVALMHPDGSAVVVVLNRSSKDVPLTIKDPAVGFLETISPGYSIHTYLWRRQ
Chain of 3',5'-cyclic-AMP phosphodiesterase 4B (Homo sapiens) (Q07343 whole entry, looked up): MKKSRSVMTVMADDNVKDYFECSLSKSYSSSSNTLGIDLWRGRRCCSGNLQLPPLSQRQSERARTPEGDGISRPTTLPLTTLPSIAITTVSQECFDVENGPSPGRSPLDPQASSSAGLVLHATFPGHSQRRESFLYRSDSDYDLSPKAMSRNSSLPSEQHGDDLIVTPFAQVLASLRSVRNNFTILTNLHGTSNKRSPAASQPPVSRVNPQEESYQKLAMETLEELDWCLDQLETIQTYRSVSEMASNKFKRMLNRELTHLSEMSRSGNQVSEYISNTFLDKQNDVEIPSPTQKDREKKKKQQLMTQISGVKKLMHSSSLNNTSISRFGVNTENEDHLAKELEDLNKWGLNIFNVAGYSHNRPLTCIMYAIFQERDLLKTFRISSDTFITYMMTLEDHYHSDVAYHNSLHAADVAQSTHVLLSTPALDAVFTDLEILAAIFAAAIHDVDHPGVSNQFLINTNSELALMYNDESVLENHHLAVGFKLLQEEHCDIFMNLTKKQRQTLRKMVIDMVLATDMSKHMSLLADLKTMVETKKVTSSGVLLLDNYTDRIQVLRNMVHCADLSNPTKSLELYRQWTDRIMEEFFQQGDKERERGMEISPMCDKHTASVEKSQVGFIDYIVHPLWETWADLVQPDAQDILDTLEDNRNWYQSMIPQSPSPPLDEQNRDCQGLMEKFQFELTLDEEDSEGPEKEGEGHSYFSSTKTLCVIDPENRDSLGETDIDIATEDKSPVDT
Chain of Cytochrome P450 3A4 (Homo sapiens) (P08684 whole entry, looked up): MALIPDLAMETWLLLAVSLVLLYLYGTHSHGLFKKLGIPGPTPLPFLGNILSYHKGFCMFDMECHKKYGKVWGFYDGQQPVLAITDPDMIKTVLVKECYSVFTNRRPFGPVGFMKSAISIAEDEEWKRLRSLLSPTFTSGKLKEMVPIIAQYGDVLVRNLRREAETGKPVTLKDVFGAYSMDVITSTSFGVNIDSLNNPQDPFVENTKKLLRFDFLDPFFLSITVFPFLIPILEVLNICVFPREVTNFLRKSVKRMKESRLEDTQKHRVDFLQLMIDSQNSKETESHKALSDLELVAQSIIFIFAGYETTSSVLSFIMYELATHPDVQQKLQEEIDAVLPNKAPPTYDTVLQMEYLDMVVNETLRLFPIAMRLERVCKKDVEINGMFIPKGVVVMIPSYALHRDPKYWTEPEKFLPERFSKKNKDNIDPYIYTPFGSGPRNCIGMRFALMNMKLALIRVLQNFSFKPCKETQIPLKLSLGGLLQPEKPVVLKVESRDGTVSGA
Chain of Cytochrome P450 2C9 (Homo sapiens) (P11712 whole entry, looked up): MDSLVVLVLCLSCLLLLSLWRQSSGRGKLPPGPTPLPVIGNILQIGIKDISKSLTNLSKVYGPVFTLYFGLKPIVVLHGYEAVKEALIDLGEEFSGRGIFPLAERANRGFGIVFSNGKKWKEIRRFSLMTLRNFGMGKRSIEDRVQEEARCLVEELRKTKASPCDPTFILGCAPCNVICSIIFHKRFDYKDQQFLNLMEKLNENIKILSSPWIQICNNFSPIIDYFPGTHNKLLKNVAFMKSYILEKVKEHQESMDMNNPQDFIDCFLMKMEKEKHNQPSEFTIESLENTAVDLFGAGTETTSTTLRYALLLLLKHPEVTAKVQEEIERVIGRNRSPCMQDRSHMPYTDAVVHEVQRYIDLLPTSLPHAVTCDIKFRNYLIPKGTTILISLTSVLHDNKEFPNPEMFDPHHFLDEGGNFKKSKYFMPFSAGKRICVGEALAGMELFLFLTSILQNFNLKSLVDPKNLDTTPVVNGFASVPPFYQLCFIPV

Compound	Potency [1]	activity change, negative = inhibition [2]	Potency [3]	activity, negative = inhibition [4]	Potency [5]	Potency [6]	Potency [7]	Potency [8]	Potency [9]	activity change, negative = inhibition [3]	Potency [10]	Potency [11]	Potency [12]	Potency [13]	activation [14]
N/N=C1/c2ccccc2N[C@H]1OC(=O)Nc1ccccc1	> 11.4 µM	-4.61%	0.501 µM (active)	-9.98%	> 46 µM	> 9.22 µM	inactive	inactive	3.16 µM (active)						
Cc1cc(Cc2cc(C)cc(C(C)(C)C)c2O)c(O)c(Cc2cc(C)cc(C(C)(C)C)c2O)c1	> 11.4 µM	-27.2%		6.72%	> 46 µM	> 9.22 µM	inactive	inactive		-15.6% [at 2.29 µM]	3.16 µM (active)	3.16 µM (active)			
COc1ccccc1-c1ccc2ncnc(NCc3cccnc3)c2c1	> 11.4 µM	-18.5%	0.794 µM (active)	-19.8%	> 46 µM	> 46 µM	inactive	inactive	7.94 µM (active)			0.0079 µM (active)	0.631 µM (active)	inactive	
CN(C)CC(C)(C)CN1c2ccccc2Sc2ccccc21	> 11.4 µM	24%	inactive	0.898%	> 46 µM	> 9.22 µM	inactive	inactive	0.199 µM (active)					inactive	
C[C@@]12C[C@H](O)[C@@H]3[C@H](CCC4=CC(=O)CC[C@]43C)[C@H]1CC[C@@H]2c1csc(N)n1	> 11.4 µM	4.13%		-3.43%	1.73 µM (active)	> 9.22 µM	inactive	inactive		-9.8% [at 2.29 µM]		3.98 µM (active)	2.51 µM (active)	inactive	
Clc1ccc2c(c1)N(CCCN1CCCC13CCCCC3)c1ccccc1S2	> 11.4 µM	19%		11.1%	> 46 µM	> 9.22 µM	inactive	inactive	0.0079 µM (active)	-6.2% [at 2.29 µM]					
c1ccc2c[n+](Cc3ccnc4ccccc34)ccc2c1	8.58 µM (active)	12.4%		-6.6%	> 46 µM	> 9.22 µM	inactive	inactive	3.16 µM (active)	-21.8% [at 2.29 µM]				inactive	
CN1CCc2ccccc2[C@@H]1Cc1ccccc1NC(=O)c1sc2ccccc2c1Cl	> 11.4 µM	-4.19%	5.01 µM (active)	4.41%	> 46 µM	> 9.22 µM	inactive	inactive	0.0794 µM (active)			2.51 µM (active)	1.58 µM (active)	inactive	
Cc1ccc2nc(N/N=C\c3cccc(C)n3)cc(C)c2c1	> 11.4 µM	-4.58%	0.631 µM (active)	7.26%	> 46 µM	> 9.22 µM	inactive	inactive	3.16 µM (active)					inactive	
CO[C@@H]1/C=C\O[C@@]2(C)Oc3c(C)c(O)c4c(c3C2=O)C(=N[C@H]2CC[C@H](O)O[C@@H]2C)C=C(NC(=O)/C(C)=C\C(=O)[C@@H]2C[C@@H]2[C@@H](O)[C@H](C)[C@@H](O)[C@H](C)[C@H](OC(C)=O)[C@@H]1C)C4=O	> 11.4 µM	26.3%	inactive	-2.6%	> 46 µM	> 9.22 µM	inactive	inactive					1.26 µM (active)	inactive	
Cc1ccccc1C(=N)c1ccccc1Cc1cccc2ccccc12	> 11.4 µM	5.2%		9.25%	> 46 µM	> 9.22 µM	inactive	inactive		-17.7% [at 2.29 µM]				inactive	
Cc1ccc(S(=O)(=O)O[C@H]2C[C@@H](C(C)(C)C)CC[C@@H]2c2ccccc2)cc1	> 11.4 µM	7.67%		4.83%	> 46 µM	> 9.22 µM	inactive	inactive		-22.8% [at 2.29 µM]		3.16 µM (active)		inactive	
Clc1ccc(Cl)c(Nc2ccnc(SCc3ccccc3)n2)c1	> 11.4 µM	1.81%	0.501 µM (active)	0.24%	> 46 µM	> 9.22 µM	inactive	inactive				5.01 µM (active)		inactive	-13.8%
c1ccc(/C(=N/Nc2nc3ccccc3s2)c2ccccn2)cc1	> 11.4 µM	-20.5%	3.16 µM (active)	-1.49%	> 46 µM	> 9.22 µM	inactive	inactive						inactive	
Cc1cc(Cl)nc2ccc(Cc3ccc4nc(Cl)cc(C)c4c3)cc12	> 11.4 µM	-7.81%		-4.37%	> 46 µM	> 9.22 µM	inactive	inactive		-13.2% [at 2.29 µM]		0.501 µM (active)	3.16 µM (active)		
Oc1c([C@H](Nc2ccccn2)c2ccccc2)ccc2cccnc12	> 11.4 µM	-3.08%		15.1%	> 46 µM	> 9.22 µM	inactive	inactive	0.316 µM (active)	-21.9% [at 2.29 µM]					
Oc1ccc(Cc2cc(Cl)cc(Cl)c2O)cc1Cl	> 11.4 µM	-21.8%	1.58 µM (active)	-9.97%	> 46 µM	> 9.22 µM	inactive	inactive			0.199 µM (active)	1.26 µM (active)		inactive	
N/N=C1/c2ccccc2N[C@H]1OC(=O)Nc1cccc(Cl)c1	> 11.4 µM	-17.3%	0.794 µM (active)	-0.394%	> 46 µM	> 9.22 µM	inactive	inactive						inactive	
Cn1ncc2c(NCCc3ccccc3)nc(Cl)nc21	> 11.4 µM	-2.77%	2.51 µM (active)	-19.5%	> 46 µM	> 9.22 µM	inactive	inactive	0.126 µM (active)			0.126 µM (active)	2 µM (active)		
N#CCCn1c(=O)c(-c2ccccc2)nc2cnc(OCc3ccccc3)nc21	> 11.4 µM	-17.7%	3.16 µM (active)	-1.68%	> 9.22 µM	> 46 µM	inactive	inactive						inactive	
O[C@H](CNc1ccccn1)c1ccccc1	> 11.4 µM	1.58%	inactive	4.88%	> 46 µM	> 9.22 µM	inactive	inactive	1.58 µM (active)						
Nc1ccc(S(=O)(=O)NCCS(=O)(=O)O)cc1	> 11.4 µM	-2.08%		-3.3%	> 46 µM	> 9.22 µM	inactive	inactive	inactive	-3.1% [at 2.29 µM]					-1.31%
CCCC1c2c(ccc3ccccc23)Oc2ccc3ccccc3c21	> 11.4 µM	11%	0.631 µM (active)	10.6%	> 46 µM	> 9.22 µM	inactive	inactive				0.631 µM (active)			
CC(C)CNC(=O)O	> 11.4 µM	8.49%	inactive	3.89%	> 46 µM	> 9.22 µM	inactive	inactive	inactive			inactive			
O=[N+]([O-])c1ccc(C2=Nn3c(nnc3-c3ccc(Cl)cc3)SC2)o1	> 11.4 µM	22.7%	0.158 µM (active)	-6.24%	> 46 µM	> 9.22 µM	inactive	inactive				2.51 µM (active)			
C[C@H](CN(C)C)C(O)(c1ccccc1)c1ccccc1	> 11.4 µM	-8.88%	inactive	8.39%	> 46 µM	> 9.22 µM	inactive	inactive				inactive			
Nc1ccccc1S[C@@H](C[N+](=O)[O-])c1ccc2c(c1)OCO2	> 11.4 µM	11.2%	0.631 µM (active)	-19.6%	> 46 µM	> 9.22 µM	inactive		3.98 µM (active)			1.58 µM (active)		inactive	
O=[N+]([O-])c1ccc(CSCc2ccc(Cl)cc2)cc1	> 11.4 µM	-19.3%	3.98 µM (active)	11.6%	> 46 µM	> 9.22 µM	inactive	inactive				0.398 µM (active)			
